Calls of active or inactive are those of the source. The rule behind the calls is not given here.
Target: Pantothenate synthetase (Mycobacterium tuberculosis (strain ATCC 25618 / H37Rv)) (UniProt P9WIL5)
Assay: Recombinant Mtb pantothenate synthetase (PanC) inhibitors, coupled enzyme, confirmatory (AID 375);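 note: 0% = full reaction with vehicle and 100% = no enzyme background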
Details: coupled enzyme assay; at 10 µM, stronger effect = higher value

Pantothenate synthetase (Mycobacterium tuberculosis (strain ATCC 25618 / H37Rv)), sequence (P9WIL5 whole entry, looked up): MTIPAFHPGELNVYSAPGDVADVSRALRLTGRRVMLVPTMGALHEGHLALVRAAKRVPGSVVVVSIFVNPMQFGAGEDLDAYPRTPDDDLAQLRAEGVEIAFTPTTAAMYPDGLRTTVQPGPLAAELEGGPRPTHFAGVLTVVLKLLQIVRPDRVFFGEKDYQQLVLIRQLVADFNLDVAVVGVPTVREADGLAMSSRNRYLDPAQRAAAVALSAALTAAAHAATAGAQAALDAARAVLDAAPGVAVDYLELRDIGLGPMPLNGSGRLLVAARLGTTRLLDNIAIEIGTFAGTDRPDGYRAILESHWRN

SMILES | inhibition
CC1CCCCC1NC(=O)C1CCN(C(=O)NC2CCCCC2)CC1 (centres undefined) | 0% (inactive)
COc1ccc(S(=O)(=O)NCC(c2cccnc2)N2CCN(C)CC2)cc1C (centres undefined) | 0% (inactive)
COC(=O)C1=C(C)OC(N)=C(C#N)C1c1ccccc1 (centres undefined) | 0% (inactive)
CCOc1cc(C2CC(=O)N3CN(C4CCCCC4)CSC3=C2C#N)ccc1O (centres undefined) | 0% (inactive)
O=C(O)Cc1ccccc1C(=O)O | 0% (inactive)
CC1NC(=O)NC1CCCCCC(=O)NCCc1ccccc1 (centres undefined) | 2% (inactive)
CCCCC(=O)NCCNc1nc2c(c(=O)n(C)c(=O)n2C)n1Cc1ccccc1 | 0% (inactive)
O=C(O)CCN1C(=O)c2ccccc2C1=O | 6% (inactive)
Cc1ccc(-c2nc(=S)c3c(n2Cc2ccco2)CCCC3)cc1 | 0% (inactive)
O=C(Nc1cccc(Cl)c1)N1CCN(c2ncccn2)CC1 | 1% (inactive)
CCn1c(=O)cc(SCC(=O)Nc2cccnc2)c2ccccc21 | 0% (inactive)
COC(=O)Nc1ccc(S(=O)(=O)N2CCN(c3ccc(F)cc3)CC2)cc1 | 0% (inactive)
COC(=O)C1=C(N)Oc2cc(C)[nH]c(=O)c2C1c1ccncc1 (centres undefined) | 0% (inactive)
O=C(CN1C(=O)NC2(CCCCC2)C1=O)Nc1ccc(S(=O)(=O)N2CCOCC2)cc1 | 5% (inactive)
CCN(CC)CCOC(=O)c1c(C)oc2ccc(O)cc12 | 0% (inactive)
Cc1nnc(NC(=O)C2CCCO2)s1 (centres undefined) | 3% (inactive)
CCOCCCNC(=O)c1ccc2c(c1)N(Cc1ccccc1)C(=O)CS2=O (centres undefined) | 0% (inactive)
CCSc1nc(O)c(C2OC(=O)c3c2ccc(OC)c3OC)c(=O)n1-c1ccccc1 (centres undefined) | 0% (inactive)
CCC(C)NC(=O)C1(C)CCC(=O)N1Cc1ccccc1OC (centres undefined) | 10% (inactive)
O=C(CCn1c(=O)sc2ccccc21)NC1=NCCS1 | 3% (inactive)

SMILES | inhibition
O=C(O)CC1CCCC(c2ccccc2)C1=O (centres undefined) | 5% (inactive)
CC(=O)OCC(=O)[C@H]1CC[C@H]2[C@@H]3CCC4=CC(=O)CC[C@]4(C)[C@H]3CC[C@]12C | 1% (inactive)
Nc1sccc1C(=O)c1ccccc1 | 4% (inactive)
CCOc1ccc2c(c1)sc1nc(C(=O)OC)cc(=O)n12 | 0% (inactive)
COC(=O)c1cnc2c(C(F)(F)F)cccc2c1OC | 2% (inactive)
CN(C(=O)Cn1c(=O)n(CCCCC(=O)NC2CCCC2)c(=O)c2ccccc21)C1CCCCC1 | 0% (inactive)
Cc1nc(CCNS(=O)(=O)c2cccs2)cs1 | 0% (inactive)
COc1cc2nc(C3CCC3)n(NC(=O)C3CCCC(OC)C3)c(=O)c2cc1OC (centres undefined) | 2% (inactive)
CC1CN(S(=O)(=O)c2ccc(Cl)c(C(F)(F)F)c2)CC(C)O1 (centres undefined) | 0% (inactive)
CCCCOc1ccc(CSc2n[nH]c(C)n2)cc1 | 0% (inactive)
CCCCCOc1ccc(C2NC(=O)NC2=O)cc1 (centres undefined) | 0% (inactive)
CCc1nnc(NC(=O)c2cc3c(s2)CCCCC3)s1 | 0% (inactive)
CCN(CC)CCOC(=O)C1(C2CCCCC2)CCCCC1 | 0% (inactive)
NC(=O)C1(N2CCCCC2)CCN(CC(=O)Nc2cc(Cl)ccc2Cl)CC1 | 3% (inactive)
CCOc1cc2[nH]c(=O)n(CCCCC(=O)N3CCCCCC3)c(=O)c2cc1OCC | 2% (inactive)
CCC(=O)N1CCN=C1SCc1ccc(Cl)cc1 | 0% (inactive)
COc1ccc(N2CCN(C(=O)CN3C(=O)C4CC=CCC4C3=O)CC2)cc1 (centres undefined) | 0% (inactive)
CCN1C(=O)N(CC)C2C1N(C(C)=O)C(=O)N2C(C)=O (centres undefined) | 0% (inactive)
COc1cc(NC(=O)C2CCCN2S(=O)(=O)c2cccc3cccnc23)cc(OC)c1OC (centres undefined) | 0% (inactive)

Reference: PubChem BioAssay
